Measurements reported in PubChem BioAssay AID1159580 (chemical genetic matrix, 2015).
Values joined by “and” are separate entries in the source; they are usually repeats but may differ in a detail not shown here. Equal values may be shown once. Out of some 5,500 compounds screened, about 2,000 (36%) were called active. Roughly 18% stayed inconclusive and do not appear here. Rule as the data show it: active = normalized growth mostly below about 0.91 (no sharp cut-off); inconclusive = no clear call, values can overlap the other calls; inactive = mostly above about 0.92. This is one part of the list.

Assay: chemical genetic growth profiling, strain panel (AID 1159580);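 also: tested at 20 µM; growth read once vehicle control cultures reached saturation at 30 °C; 1 = growth at the plate median or of vehicle wells; lower values mean less growth of the strain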
Details: growth OD

Measured: normalized growth

COc1ccc(C(=O)O)cc1OC
inactive: S. cerevisiae deletion strains, locus YAL013W, strain DEP1, stronger effect = lower value 1.02 | S. cerevisiae deletion strains, locus YAL021C, strain ccr4, stronger effect = lower value 0.981 | S. cerevisiae deletion strains, locus YAL026C, strain drs2, stronger effect = lower value 0.996 | S. cerevisiae deletion strains, locus YAL030W, strain snc1, stronger effect = lower value 0.995 | S. cerevisiae deletion strains, locus YBL061C, strain skt5, stronger effect = lower value 1 | S. cerevisiae deletion strains, locus YBR009C, strain hhf1, stronger effect = lower value 1.01 | S. cerevisiae deletion strains, locus YBR021W, strain FUR4, stronger effect = lower value 1.02 | S. cerevisiae deletion strains, locus YBR023C, strain chs3, stronger effect = lower value 1.01 | S. cerevisiae deletion strains, locus YBR171W, strain sec66, stronger effect = lower value 0.996 | S. cerevisiae deletion strains, locus YBR229C, strain ROT2, stronger effect = lower value 1 | S. cerevisiae deletion strains, locus YBR231C, strain swc5, stronger effect = lower value 0.996 | S. cerevisiae deletion strains, locus YBR279W, strain paf1, stronger effect = lower value 0.997 | S. cerevisiae deletion strains, locus YCL011C, strain gbp2, stronger effect = lower value 1 | S. cerevisiae deletion strains, locus YCL016C, strain dcc1, stronger effect = lower value 1 | S. cerevisiae deletion strains, locus YCL029C, strain bik1, stronger effect = lower value 0.992 | S. cerevisiae deletion strains, locus YCL069W, strain vba3, stronger effect = lower value 1 | S. cerevisiae deletion strains, locus YCR088W, strain abp1, stronger effect = lower value 0.996 | S. cerevisiae deletion strains, locus YDL005C, strain med2, stronger effect = lower value 0.996 | S. cerevisiae deletion strains, locus YDL035C, strain GPR1, stronger effect = lower value 1.08 | S. cerevisiae deletion strains, locus YDL040C, strain nat1, stronger effect = lower value 0.997 | S. cerevisiae deletion strains, locus YDL074C, strain BRE1, stronger effect = lower value 1.17 | S. cerevisiae deletion strains, locus YDL101C, strain DUN1, stronger effect = lower value 1 | S. cerevisiae deletion strains, locus YDL185W, strain tfp1, stronger effect = lower value 0.988 | S. cerevisiae deletion strains, locus YDL192W, strain arf1, stronger effect = lower value 1.03 | S. cerevisiae deletion strains, locus YDR001C, strain nth1, stronger effect = lower value 0.994 | S. cerevisiae deletion strains, locus YDR069C, strain doa4, stronger effect = lower value 1.01 | S. cerevisiae deletion strains, locus YDR101C, strain arx1, stronger effect = lower value 1.01 | S. cerevisiae deletion strains, locus YDR137W, strain rgp1, stronger effect = lower value 1.02 | S. cerevisiae deletion strains, locus YDR159W, strain sac3, stronger effect = lower value 0.964 | S. cerevisiae deletion strains, locus YDR162C, strain NBP2, stronger effect = lower value 1.04 | S. cerevisiae deletion strains, locus YDR195W, strain ref2 0.908 | S. cerevisiae deletion strains, locus YDR297W, strain sur2, stronger effect = lower value 1 | S. cerevisiae deletion strains, locus YDR318W, strain mcm21, stronger effect = lower value 1 | S. cerevisiae deletion strains, locus YDR334W, strain swr1, stronger effect = lower value 0.998 | S. cerevisiae deletion strains, locus YDR335W, strain msn5, stronger effect = lower value 1 | S. cerevisiae deletion strains, locus YDR388W, stronger effect = lower value 1 | S. cerevisiae deletion strains, locus YDR392W, strain spt3, stronger effect = lower value 0.984 | S. cerevisiae deletion strains, locus YDR502C, strain sam2, stronger effect = lower value 0.991 | S. cerevisiae deletion strains, locus YEL003W, strain gim4, stronger effect = lower value 0.992 | S. cerevisiae deletion strains, locus YEL037C, strain rad23, stronger effect = lower value 0.989 | S. cerevisiae deletion strains, locus YEL061C, strain CIN8 (second series), stronger effect = lower value 0.998 | S. cerevisiae deletion strains, locus YER015W, strain faa2, stronger effect = lower value 0.992 | S. cerevisiae deletion strains, locus YER016W, strain bim1, stronger effect = lower value 1.01 | S. cerevisiae deletion strains, locus YER110C, stronger effect = lower value 0.978 | S. cerevisiae deletion strains, locus YER111C, strain swi4, stronger effect = lower value 1.01 | S. cerevisiae deletion strains, locus YER155C, strain BEM2 (second series), stronger effect = lower value 0.988 | S. cerevisiae deletion strains, locus YER155C, strain BEM2, stronger effect = lower value 0.994 | S. cerevisiae deletion strains, locus YER167W, strain BCK2, stronger effect = lower value 0.999 | S. cerevisiae deletion strains, locus YFR010W, strain ubp6, stronger effect = lower value 0.993 | S. cerevisiae deletion strains, locus YGL078C, strain dbp3, stronger effect = lower value 0.99 | S. cerevisiae deletion strains, locus YGL086W, strain mad1, stronger effect = lower value 1.01 | S. cerevisiae deletion strains, locus YGL167C, strain pmr1, stronger effect = lower value 0.999 | S. cerevisiae deletion strains, locus YGL173C, strain kem1, stronger effect = lower value 0.998 | S. cerevisiae deletion strains, locus YGL227W, strain vid30, stronger effect = lower value 1.03 | S. cerevisiae deletion strains, locus YGL240W, strain doc1, stronger effect = lower value 0.998 | S. cerevisiae deletion strains, locus YGL248W, strain PDE1, stronger effect = lower value 1.05 | S. cerevisiae deletion strains, locus YGL253W, strain hxk2, stronger effect = lower value 1.01 | S. cerevisiae deletion strains, locus YGR078C, strain PAC10, stronger effect = lower value 1.04 | S. cerevisiae deletion strains, locus YGR135W, strain pre9, stronger effect = lower value 0.988 | S. cerevisiae deletion strains, locus YGR252W, strain gcn5, stronger effect = lower value 1.03 | S. cerevisiae deletion strains, locus YHR013C, strain ard1, stronger effect = lower value 0.978 | S. cerevisiae deletion strains, locus YHR027C, strain rpn1, stronger effect = lower value 1.01 | S. cerevisiae deletion strains, locus YHR030C, strain SLT2, stronger effect = lower value 1 and 0.99 | S. cerevisiae deletion strains, locus YHR079C, strain IRE1 (second series), stronger effect = lower value 0.987 | S. cerevisiae deletion strains, locus YHR079C, strain IRE1, stronger effect = lower value 0.961 | S. cerevisiae deletion strains, locus YHR094C, strain hxt1, stronger effect = lower value 0.972 | S. cerevisiae deletion strains, locus YHR129C, strain ARP1, stronger effect = lower value 1.03 | S. cerevisiae deletion strains, locus YHR142W, strain chs7, stronger effect = lower value 1.01 | S. cerevisiae deletion strains, locus YHR200W, strain rpn10, stronger effect = lower value 0.993 | S. cerevisiae deletion strains, locus YIL066C, strain RNR3, stronger effect = lower value 1.03 | S. cerevisiae deletion strains, locus YIL073C, strain SPO22, stronger effect = lower value 1.02 | S. cerevisiae deletion strains, locus YIL125W, strain kgd1, stronger effect = lower value 0.992 | S. cerevisiae deletion strains, locus YIR030C, strain dcg1, stronger effect = lower value 0.985 | S. cerevisiae deletion strains, locus YJL092W, strain hpr5, stronger effect = lower value 0.985 | S. cerevisiae deletion strains, locus YJL095W, strain BCK1 (second series), stronger effect = lower value 0.985 | S. cerevisiae deletion strains, locus YJL095W, strain BCK1, stronger effect = lower value 1.06 and 0.982 | S. cerevisiae deletion strains, locus YJL115W, strain asf1, stronger effect = lower value 0.995 | S. cerevisiae deletion strains, locus YJL129C, strain trk1, stronger effect = lower value 1.04 | S. cerevisiae deletion strains, locus YJL134W, strain LCB3, stronger effect = lower value 0.995 | S. cerevisiae deletion strains, locus YJL154C, strain vps35, stronger effect = lower value 0.992 | S. cerevisiae deletion strains, locus YJL164C, strain tpk1, stronger effect = lower value 1 | S. cerevisiae deletion strains, locus YJL166W, strain qcr8, stronger effect = lower value 1.01 | S. cerevisiae deletion strains, locus YJL168C, strain set2, stronger effect = lower value 0.993 | S. cerevisiae deletion strains, locus YJL187C, strain SWE1 (second series), stronger effect = lower value 1.02 | S. cerevisiae deletion strains, locus YJR066W, strain TOR1, stronger effect = lower value 0.996 | S. cerevisiae deletion strains, locus YKL009W, strain mrt4, stronger effect = lower value 1.02 | S. cerevisiae deletion strains, locus YKL068W, stronger effect = lower value 0.983 | S. cerevisiae deletion strains, locus YKL085W, strain MDH1 (second series), stronger effect = lower value 0.993 | S. cerevisiae deletion strains, locus YKL085W, strain MDH1, stronger effect = lower value 0.993 | S. cerevisiae deletion strains, locus YKL160W, strain elf1, stronger effect = lower value 1 | S. cerevisiae deletion strains, locus YKR001C, strain vps1, stronger effect = lower value 1.05 | S. cerevisiae deletion strains, locus YKR026C, strain gcn3, stronger effect = lower value 1 | S. cerevisiae deletion strains, locus YKR091W, strain srl3, stronger effect = lower value 0.996 | S. cerevisiae deletion strains, locus YLL001W, strain dnm1, stronger effect = lower value 0.997 | S. cerevisiae deletion strains, locus YLL026W, stronger effect = lower value 0.999 | S. cerevisiae deletion strains, locus YLL041C, strain sdh2, stronger effect = lower value 0.992 | S. cerevisiae deletion strains, locus YLR027C, strain aat2, stronger effect = lower value 1 | S. cerevisiae deletion strains, locus YLR039C, strain RIC1, stronger effect = lower value 1.22 | S. cerevisiae deletion strains, locus YLR058C, strain SHM2, stronger effect = lower value 1.01 | S. cerevisiae deletion strains, locus YLR102C, strain apc9, stronger effect = lower value 0.977 | S. cerevisiae deletion strains, locus YLR113W, strain HOG1, stronger effect = lower value 0.982 | S. cerevisiae deletion strains, locus YLR221C, strain rsa3, stronger effect = lower value 1.02 | S. cerevisiae deletion strains, locus YLR258W, strain gsy2, stronger effect = lower value 1.01 | S. cerevisiae deletion strains, locus YLR262C, strain YPT6 (second series), stronger effect = lower value 1.01 | S. cerevisiae deletion strains, locus YLR262C, strain YPT6, stronger effect = lower value 1.2 | S. cerevisiae deletion strains, locus YLR268W, strain sec22, stronger effect = lower value 1.05 | S. cerevisiae deletion strains, locus YLR320W, strain mms22, stronger effect = lower value 1 | S. cerevisiae deletion strains, locus YLR330W, strain CHS5, stronger effect = lower value 1.01 | S. cerevisiae deletion strains, locus YLR342W, strain FKS1 (second series), stronger effect = lower value 1.07 | S. cerevisiae deletion strains, locus YLR342W, strain FKS1, stronger effect = lower value 1 | S. cerevisiae deletion strains, locus YLR357W, strain rsc2, stronger effect = lower value 0.981 | S. cerevisiae deletion strains, locus YLR370C, strain arc18, stronger effect = lower value 1.01 | S. cerevisiae deletion strains, locus YLR371W, strain rom2, stronger effect = lower value 0.991 | S. cerevisiae deletion strains, locus YLR384C, strain iki3, stronger effect = lower value 1.01 | S. cerevisiae deletion strains, locus YLR418C, strain cdc73, stronger effect = lower value 1.07 | S. cerevisiae deletion strains, locus YML016C, strain PPZ1, stronger effect = lower value 1 | S. cerevisiae deletion strains, locus YML032C, strain rad52, stronger effect = lower value 0.998 | S. cerevisiae deletion strains, locus YML120C, strain ndi1, stronger effect = lower value 1.01 | S. cerevisiae deletion strains, locus YML124C, strain tub3, stronger effect = lower value 0.989 | S. cerevisiae deletion strains, locus YMR058W, strain fet3, stronger effect = lower value 1 | S. cerevisiae deletion strains, locus YMR078C, strain ctf18, stronger effect = lower value 0.982 | S. cerevisiae deletion strains, locus YMR125W, strain sto1, stronger effect = lower value 0.985 | S. cerevisiae deletion strains, locus YMR129W, stronger effect = lower value 0.93 | S. cerevisiae deletion strains, locus YMR205C, strain PFK2, stronger effect = lower value 1 | S. cerevisiae deletion strains, locus YMR223W, strain ubp8, stronger effect = lower value 1 | S. cerevisiae deletion strains, locus YMR231W, strain pep5, stronger effect = lower value 0.989 | S. cerevisiae deletion strains, locus YMR307W, strain GAS1, stronger effect = lower value 1.14 | S. cerevisiae deletion strains, locus YNL067W, strain RPL9B, stronger effect = lower value 1.01 | S. cerevisiae deletion strains, locus YNL071W, strain lat1, stronger effect = lower value 0.99 | S. cerevisiae deletion strains, locus YNL128W, strain TEP1, stronger effect = lower value 1.03 | S. cerevisiae deletion strains, locus YNL183C, strain NPR1, stronger effect = lower value 0.921 | S. cerevisiae deletion strains, locus YNL209W, strain ssb2, stronger effect = lower value 0.985 | S. cerevisiae deletion strains, locus YNL233W, strain BNI4, stronger effect = lower value 1.04 | S. cerevisiae deletion strains, locus YNL248C, strain rpa49, stronger effect = lower value 1 | S. cerevisiae deletion strains, locus YNL250W, strain rad50, stronger effect = lower value 0.952 | S. cerevisiae deletion strains, locus YNL271C, strain bni1, stronger effect = lower value 0.994 | S. cerevisiae deletion strains, locus YNL298W, strain CLA4, stronger effect = lower value 0.997 | S. cerevisiae deletion strains, locus YNL307C, strain MCK1, stronger effect = lower value 0.975 | S. cerevisiae deletion strains, locus YNL322C, strain KRE1 (second series), stronger effect = lower value 0.986 | S. cerevisiae deletion strains, locus YNR049C, strain mso1, stronger effect = lower value 0.987 | S. cerevisiae deletion strains, locus YNR052C, strain pop2, stronger effect = lower value 0.969 | S. cerevisiae deletion strains, locus YOL006C, strain TOP1, stronger effect = lower value 1.36 | S. cerevisiae deletion strains, locus YOL012C, strain htz1 0.898 | S. cerevisiae deletion strains, locus YOL147C, strain pex11, stronger effect = lower value 0.997 | S. cerevisiae deletion strains, locus YOR001W, strain rrp6, stronger effect = lower value 1.02 | S. cerevisiae deletion strains, locus YOR061W, strain CKA2, stronger effect = lower value 1.01 | S. cerevisiae deletion strains, locus YOR069W, strain VPS5, stronger effect = lower value 0.996 | S. cerevisiae deletion strains, locus YOR070C, strain gyp1, stronger effect = lower value 1 | S. cerevisiae deletion strains, locus YOR080W, strain dia2, stronger effect = lower value 0.996 | S. cerevisiae deletion strains, locus YOR083W, strain WHI5, stronger effect = lower value 0.996 | S. cerevisiae deletion strains, locus YOR106W, strain vam3, stronger effect = lower value 1.02 | S. cerevisiae deletion strains, locus YOR136W, strain idh2, stronger effect = lower value 0.995 | S. cerevisiae deletion strains, locus YOR144C, strain elg1, stronger effect = lower value 0.978 | S. cerevisiae deletion strains, locus YOR184W, strain ser1, stronger effect = lower value 1.07 | S. cerevisiae deletion strains, locus YOR231W, strain MKK1, stronger effect = lower value 0.979 | S. cerevisiae deletion strains, locus YOR265W, strain rbl2, stronger effect = lower value 0.995 | S. cerevisiae deletion strains, locus YOR270C, strain vph1, stronger effect = lower value 1.02 | S. cerevisiae deletion strains, locus YOR290C, strain snf2, stronger effect = lower value 1.02 | S. cerevisiae deletion strains, locus YOR316C, strain cot1, stronger effect = lower value 1.01 | S. cerevisiae deletion strains, locus YPL051W, strain arl3, stronger effect = lower value 0.993 | S. cerevisiae deletion strains, locus YPL078C, strain atp4, stronger effect = lower value 1 | S. cerevisiae deletion strains, locus YPL106C, strain sse1, stronger effect = lower value 0.975 | S. cerevisiae deletion strains, locus YPL240C, strain hsp82, stronger effect = lower value 1 | S. cerevisiae deletion strains, locus YPL256C, strain CLN2, stronger effect = lower value 0.973 | S. cerevisiae deletion strains, locus YPR119W, strain clb2, stronger effect = lower value 1 | S. cerevisiae deletion strains, locus YPR141C, strain kar3, stronger effect = lower value 0.976 | S. cerevisiae deletion strains, locus YPR163C, strain tif3, stronger effect = lower value 1.01 | S. cerevisiae deletion strains, locus YPR167C, strain met16, stronger effect = lower value 1.02 | S. cerevisiae deletion strains, strain wtn01, stronger effect = lower value 1.01 | S. cerevisiae strains, strain wild type, stronger effect = lower value 1.06
